Test results from PubChem BioAssay AID2685 (National Center for Advancing Translational Sciences (NCATS), 2010).
Out of some 320,000 compounds screened, about 2,100 (0.66%) were called active. About 53% were inconclusive and are not listed. The call rests on the fitted dose curve; in most records, active means well fitted inhibition curve with a large enough effect in the signal ratio, with a control signal flat (not every such curve was filed as active); inconclusive means small, poorly fitted or top-dose-only effect, or effect the other way, or a change in a side signal; inactive means flat fitted curve, though single readings scatter; the % refers to the signal ratio. Many of the other results were omitted from the sample, so actives are more common in it than they were.
Potency means the concentration at half of the fitted maximal effect.

Assay: qHTS Assay for Lipid Storage Modulators in Drosophila S3 Cells;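 on cell number change: cells counted by Cell Tracker Red CMTPX staining in the red channel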; on lipid storage change, negative = inhibition: on the % scale 0 is the no-effect control and ±100 the full control effect
Conditions: BODIPY lipid droplet fluorescence, 18-24 h, cells fed with added oleic acid; cell number change: measured here: cell count max response; series mostly up to 46.1 µM
In short: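 Drosophila S3 cells got compounds at several concentrations plus oleic acid (400 uM solution). Laser-scanning cytometry with 488 nm excitation read lipid droplets at 500-530 nm and cells at 575-640 nm. Percent activity was relative to 20 uM Triacsin C.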
For N#Cc1ccc(OCc2ccc(C(=O)O)o2)cc1, the Potency was “inactive” and the cell number change was -20.7%.
For Cn1cc(-c2ccc(Cl)cc2)cc(C#N)c1=O, the Potency was “inactive”.
For CN1CCN(c2nc(C(N)=O)cc(-c3ccccc3)n2)CC1, the Potency was “inactive” and the cell number change was -10.6%.
In the case of CCOc1ccc(CCNC(=O)c2cc(C)nc3ccccc23)cc1OCC, the Potency is reported as “inactive” and the cell number change is reported as 1.62%.
For Cc1cc(=S)cc(C)n1CCCO, the Potency was “inactive” and the cell number change was -15.3%.
With Cc1nc(C)c(-c2csc(Nc3cccc(O)c3)n2)s1 the Potency was “inactive” and the cell number change was -15.3%.
In the case of CCC(=O)Nc1cc(=O)[nH]c2ncnn12, the Potency is reported as “inactive” and the cell number change is reported as -14.7%.
For CCOC(=O)N1CCC(NC(=O)c2ccc3c(c2)N(C)C(=O)/C(=C/c2cccc(OC)c2)S3)CC1, the Potency was 2.91 µM (active) and the cell number change was -26%.
With CCCN(C(=O)C1=COCCO1)c1c(N)n(Cc2ccccc2)c(=O)[nH]c1=O the cell number change was -8.42% and the lipid storage change, negative = inhibition was 5.43% [at 0.0737 µM] (inactive).
With Cn1cccc1C(=O)OCC(=O)Nc1cc(C(C)(C)C)nn1-c1ccccc1 the Potency was “inactive” and the cell number change was 10.4%.
In the case of O=C(O)C(C(O)c1ccc([N+](=O)[O-])cc1)[n+]1ccccc1 (stereo unspecified), the Potency is reported as “inactive” and the cell number change is reported as 27.3%.
With CCOC(=O)[C@H]1[C@H]2COc3ccc(OC)cc3[C@@H]2N2C(=O)c3cc(F)c(F)cc3NC(=O)[C@@]12C the Potency was “inactive” and the cell number change was 10.2%.
In the case of Cc1c(N=Cc2ccco2)c(=O)n(-c2ccccc2)n1C, the Potency is reported as “inactive” and the cell number change is reported as 8.07%.
In the case of CCc1nn(CCCC(=O)N2CCC(C)CC2)c(=O)c2cc3occc3n12, the Potency is reported as 4.11 µM (active).
In the case of O=C(NCc1ccc2c(c1)OCO2)C1CCCN(S(=O)(=O)c2cccnc2)C1 (stereo unspecified), the Potency is reported as “inactive” and the cell number change is reported as 9.61%.
For CCOc1c(Br)cc(CNc2ccc(N3CCOCC3)cc2)cc1OC, the Potency was “inactive” and the cell number change was -20.8%.
With CCOC(=O)C1=C(C)N=c2s/c(=C\c3ccc(OCC(=O)O)cc3)c(=O)n2C1c1ccccc1 (stereo unspecified) the Potency was “inactive”.
In the case of O=C(CSc1cn(Cc2cccc(F)c2)c2ccccc12)NCc1ccc(F)cc1, the Potency is reported as “inactive” and the cell number change is reported as 3.63%.
For CCNc1oc(/C=C/c2ccc(OCC)cc2)nc1C#N, the Potency was “inactive” and the cell number change was -11.4%.
In the case of COc1ccccc1N(CC(=O)Nc1cccnc1)S(=O)(=O)c1ccccc1, the Potency is reported as “inactive” and the cell number change is reported as -18%.
For O=[N+]([O-])c1ccc2nc(C(O)C(O)c3nc4ccc([N+](=O)[O-])cc4[nH]3)[nH]c2c1 (stereo unspecified), the Potency was “inactive” and the cell number change was 22.3%.
For COc1ccc(S(=O)(=O)NCC2CCCN(C(=O)CC3CCCC3)C2)cc1 (stereo unspecified), the Potency was “inactive” and the cell number change was -9.37%.
With NC(=O)c1cc(S(=O)(=O)N2CCN(c3cccc(Cl)c3)CC2)cs1 the Potency was “inactive” and the cell number change was 14.3%.
For CC(C)CN(C(=O)C1CCCC1)C1CCS(=O)(=O)C1 (stereo unspecified), the Potency was “inactive” and the cell number change was -27.9%.
With Cc1cc(F)c(F)c(C(=O)NC2CC2)c1Cl the Potency was 9.2 µM (active).
